# PubChem BioAssay AID720541 (National Center for Advancing Translational Sciences (NCATS), 2013)
# About 420 (32%) of roughly 1,300 compounds were called active. Roughly 32% stayed inconclusive and do not appear here. The call rests on the fitted dose curve; in most records, active means well fitted inhibition curve with a large enough effect; inconclusive means small, poorly fitted or top-dose-only effect; inactive means no such curve, though single readings can be large or run the other way. The list shows a part of the results. Where a call stands in place of a potency, no number is given.
# Biological target: C-terminal-binding protein 1 (Homo sapiens) (UniProt Q13363)
# Assay: qHTS for Inhibitors of the Phosphatase Activity of Eya2: Carboxyl-terminal binding protein (CtBP) Counterscreen for Cherry-picked Compounds; further: nearly all actives have a fitted effect of over 65% in size
# Details: purified protein-protein binding, AlphaScreen, 3 h; series mostly up to 46.1 µM
# Procedure, shortened: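 AlphaScreen using 25 nM GST-E1A with 25 nM CtBP-6xHIS; compounds at 2.5 nM–46 uM final, 2 h at room temperature, then donor/acceptor beads (20 ug/mL) for 1 h in the dark. Signal normalized to E1A peptide inhibitor (maximum inhibition) and DMSO.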
# Potency means the concentration at half of the fitted maximal effect.
row,Structure (SMILES),Potency
1,CCOc1ccc2[nH]c3nc(SCC(=O)NC4CCCC4)nnc3c2c1,inactive
2,CNc1c(Br)cc(C(O)C2=CCc3ccccc32)cc1Br (stereo unspecified),inactive
3,O=C1C(NS(=O)(=O)c2ccc(Br)cc2)=C(N2CCCCC2)C(=O)c2ccccc21,13.5 µM (active)
4,CCC(C)N(C(=O)CSc1nc(-c2cccs2)nc2ccccc12)C1CCS(=O)(=O)C1 (stereo unspecified),inactive
5,O=C(O)c1ccc2c(c1)C(=O)N(c1ccc(/C=C/C(=O)c3ccccc3)cc1)C2=O,inactive
6,O=C(COc1ccccc1/C=C1/NC(=O)NC1=O)Nc1ccccc1,inactive
7,COc1ccc(N(CC(=O)Nc2cccc(C(C)=O)c2)S(=O)(=O)c2ccc(NC(C)=O)cc2)cc1,inactive
8,CC1Cc2ccccc2N1NC(=O)c1ccc(Cl)c(S(N)(=O)=O)c1 (stereo unspecified),inactive
9,O=C(C1=C[C@H](c2ccccc2)C[C@H](OCc2ccc(CO)cc2)O1)N1CCN(Cc2ccccc2)CC1,inactive
10,O=C(Nc1ccc(Nc2ccccc2)cc1)c1ccc(Cl)cc1[N+](=O)[O-],inactive
11,O=C(CN1C(=O)/C(=C/c2ccco2)SC1=S)Nc1ccc(C(=O)O)c(O)c1,10.7 µM (active)
12,O=C(c1ccc2c(=O)n3c(nc2c1)CCCCC3)N1CCN(c2cccc(Cl)c2)CC1,16.9 µM (active)
13,CN1CCN(C(c2ccccn2)c2cc(Cl)c3cccnc3c2O)CC1 (stereo unspecified),1.51 µM (active)
14,Cc1cc(C(=O)CSc2nc(N)cc(N)n2)c(C)n1C1CC1,inactive
15,COc1cccc(C2c3[nH]c4ccccc4c3CCN2Cc2cnn(C)c2)c1 (stereo unspecified),inactive
16,N#C/C(=C\c1ccc(OC(=O)c2ccccn2)cc1)C(N)=O,12 µM (active)
17,Cc1cc(Br)c(NC(=O)c2ccccc2[N+](=O)[O-])cc1C,inactive
18,CSCCC(=O)Nc1nc(-c2ccccn2)cs1,12 µM (active)
19,C[C@@]12CCC=C[C@H]1[C@H](c1ccc3ccccc3c1/C=C/c1ccccc1)N(Cc1ccccc1)C2=O,inactive
20,O=C(NCCCNC1CCCCC1)c1ccc(/C=N/O)nc1,13.5 µM (active)
21,Cn1c(=O)n(CCO)c(=O)c2c1nc(Br)n2Cc1ccccc1,inactive
22,Cc1cc(C)nc(-n2nc(C)cc2NC(=O)c2cc3ccccc3oc2=O)n1,4.78 µM (active)
23,CCOC(=O)N1CCN(S(=O)(=O)c2ccc(C(=O)NNc3nc4ccc(Cl)cc4s3)cc2)CC1,inactive
24,O=C(Nc1nc2c(F)cc(F)cc2s1)c1ccc([N+](=O)[O-])o1,inactive

row,Structure (SMILES),Potency
1,Cc1cccc(-n2c(O)c(C=Nc3ccccc3)c3ccccc3c2=O)n1,inactive
2,CCC(=O)Nc1ccc(-c2nnc(SCc3ccccc3)n2C)cc1,inactive
3,COc1ccc(C(=O)OCC(=O)Nc2ccc(N3CCOCC3)cc2)cc1,inactive
4,CC(=O)Oc1cccc(C(=O)Nc2cccc(C(=O)Nc3ccccc3C(=O)O)c2)c1,8.49 µM (active)
5,CCOc1cc(/C=C2\C(=N)N3N=C(CC)SC3=NC2=O)ccc1OCCOc1ccc(NC(C)=O)cc1,3.79 µM (active)
6,NC(=O)c1nn2c(C(F)(F)F)cc(-c3ccccc3)nc2c1Br,10.7 µM (active)
7,CCOc1ccc2c(c1)-c1c(ssc1=S)C(C)(C)N2C(=O)CSC1=NCCS1,15.1 µM (active)
8,COc1ccc(-c2cc(C3CCNCC3)[nH]n2)cc1,inactive
9,CCOc1ccc(C2C3=C(Nc4nc(N)[nH]c(=O)c42)c2ccccc2C3=O)cc1 (stereo unspecified),2.39 µM (active)
10,C1=Cc2ccccc2/C1=C\c1cc2c3c(c1)CCCN3CCC2,8.49 µM (active)
11,COc1ccccc1CNC(=O)CCCc1cn(C)c2ccccc12,inactive
12,CC1CCCCC1NC(=O)COC(=O)c1c2c(nc3ccccc13)/C(=C\c1ccco1)CC2 (stereo unspecified),inactive
13,Cn1c(-c2cc(Cl)ccc2O)nc2c1c(=O)[nH]c(=O)n2Cc1ccccc1,inactive
14,N#C/C(=C\c1ccc(OC(=O)c2ccc(Cl)s2)cc1)c1nc2ccccc2[nH]1,inactive
15,CN(C)CCNc1ccc2nnn3c4ccc(O)cc4c(=O)c1c23,1.2 µM (active)
16,COC(=O)c1ccc(OC(=O)c2cccnc2)cc1,inactive
17,O=C(Nc1ccccc1Cl)N1CCN(c2ccc3nnc(-c4ccccc4)n3n2)CC1,5.36 µM (active)
18,Oc1ccccc1-n1c(-c2ccccc2)ccc1-c1ccccc1,inactive
19,COc1cccc(NC(=O)c2ccc3c(c2)CCN3S(C)(=O)=O)c1,inactive
20,Cc1ccc(C(=O)ON=C2CCN(c3ccc([N+](=O)[O-])cc3)CC2)cc1,inactive
21,CCN(Cc1cccc(S(=O)(=O)O)c1)c1ccc(C(=C2C=CC(=[N+](CC)Cc3cccc(S(=O)(=O)O)c3)C=C2)c2ccc(O)cc2S(=O)(=O)O)cc1,12 µM (active)
22,O=C(CNC(=O)c1[nH]cnc1C(=O)N[C@@H](Cc1ccccc1)C(=O)OCc1ccccc1)OCc1ccccc1,inactive
23,Cc1cc2nc(-c3ccco3)c(Cc3cccc(F)c3)n2c(C)c1Br,inactive
24,Cn1c(=O)n(Cc2ccccc2)c(=O)c2c1nc(NCC1CCCO1)n2Cc1ccccc1 (stereo unspecified),inactive

row,Structure (SMILES),Potency
1,COc1cccc(-c2nnc(SCC(=O)Nc3cc(C)on3)o2)c1,12 µM (active)
2,CN(C)c1ccc(/C=C2\C=Cc3ccccc32)c(Cl)c1,8.49 µM (active)
3,O=C(O)c1cccc(Nc2nc(-c3ccccc3)nc3ccccc23)c1,12 µM (active)
4,COc1ccc2nc(NC(=S)NC(=O)c3ccco3)sc2c1,inactive
5,CCOC(=O)c1sc(NC(=O)CSc2nc(O)c(Cc3ccccc3)c(=O)[nH]2)nc1C,16.9 µM (active)
6,COc1ccccc1NC(=O)NCCN1CCN(C(=O)Nc2ccccc2OC)CC1,inactive
7,CCN(CC)CCNC(=O)c1ccc(N)cc1,inactive
8,CCOC(=O)c1ncccc1NC(=O)CC(=O)Nc1cccnc1C(=O)OCC,2.39 µM (active)
9,COc1ccc(N2CCN(Cc3cc4c(cc3Br)OCCO4)CC2)cc1,12 µM (active)
10,Cc1cccc(S(=O)(=O)C(C#N)c2nc3ccccc3nc2N2CCOCC2)c1 (stereo unspecified),inactive
11,Cn1nc(C(=O)Nc2nc3ccccc3[nH]2)c2ccccc2c1=O,10.7 µM (active)
12,Cc1cc(C)n2nc(C(=O)NC3CCCc4ccccc43)nc2n1 (stereo unspecified),inactive
13,Cc1ccc(NC(=O)COc2ccc(S(=O)(=O)N3CCOCC3)cc2)cc1,inactive
14,CC(=O)Oc1ccc(C(=O)Nc2cc(NC(=O)c3ccc(OC(C)=O)cc3)cc(C(=O)NC(C)(C)C)c2)cc1,15.1 µM (active)
15,CC(=O)Nc1ccc(S(=O)(=O)Nc2cccc3cccnc23)cc1,4.26 µM (active)
16,CC(NC(=O)c1cc2c(s1)CS(=O)(=O)C2)c1ccccc1 (stereo unspecified),inactive
17,O=c1c(O)cccc2cc(O)c(O)c(O)c12,15.1 µM (active)
18,COc1ccc(S(=O)(=O)N2CCN(C(=O)c3cc4c(s3)CCC4)CC2)cc1,inactive
19,O=C(O)c1ccc(N/N=C/c2cc3cc4c(cc3nc2Cl)OCCO4)cc1,inactive
20,O=[N+]([O-])c1ccccc1/C=C\C=N\N1CCN(c2ccccc2)CC1,inactive
21,CNC(=O)c1ccc(Nc2nnc(-c3ccc(C(N)=O)cc3)c3ccccc23)cc1,6.75 µM (active)
22,CC(=O)Oc1cccc2c1C(=O)C1CC=CC(OC(C)=O)C1C2=O (stereo unspecified),9.53 µM (active)
23,COc1ccc(Nc2cc(C(=O)N3CCc4ccccc4C3)c3ccccc3n2)c(OC)c1,inactive
24,CCOC(=O)C1=C(N)Oc2c(oc(CO)cc2=O)C1c1ccc(Cl)cc1 (stereo unspecified),inactive

row,Structure (SMILES),Potency
1,CCOc1ccc(NC(=O)c2sccc2-n2cccc2)cc1,inactive
2,Cc1onc(-c2ccccc2Cl)c1C(=O)N(Cc1ccc(N(C)C)cc1)C(C)C,inactive
3,COc1ccc(CN(CCN(C)C)c2ccccn2)cc1,inactive
4,CC(=O)N1CCN(/[N+]([O-])=N/Oc2ccc([N+](=O)[O-])cc2[N+](=O)[O-])CC1,inactive
5,Cc1c(CC(=O)NCCCC(=O)O)c(=O)oc2cc3occ(-c4ccccc4)c3cc12,13.5 µM (active)
6,Cc1nnc(NC(=O)CSc2ccc3nnc(-c4ccccn4)n3n2)s1,inactive
7,CCCC(=O)NC(=S)Nc1sc2c(c1C(N)=O)CCC2,inactive
8,O=C(NCCC1=CCCCC1)c1[nH]c(C(F)(F)F)nc1-c1ccccc1,inactive
9,COc1ccc(N2CCN(Cc3ccc(Br)s3)CC2)cc1,15.1 µM (active)
10,Cc1cc(C(=O)O)ccc1-n1c(C)cc(C=C2C(=O)c3ccccc3C2=O)c1C,inactive
11,CCOc1ccc2nc(N3CCCC(C(=O)N4CCN(CC)CC4)C3)sc2c1 (stereo unspecified),inactive
12,CC1=NN(c2ccccc2)C(=O)/C1=C\C=C1/N(C)c2ccccc2C1(C)C,9.53 µM (active)
13,Cn1cc(SCC(=O)Nc2ccc3c(c2)OCCO3)c2ccccc21,inactive
14,O=C(/C=C/c1ccccc1)Oc1cccc2cccnc12,2.39 µM (active)
15,Cc1cc2nc(/N=C(\N)NC(=O)N3c4ccccc4Sc4ccccc43)nc(C)c2cc1C,inactive
16,O=C(Oc1ccc(Cl)c2cccnc12)C12CC3CC(CC(C3)C1)C2,inactive
17,O=C(O)CCN1C(=O)/C(=C/c2ccc(-c3nc4ccccc4s3)o2)SC1=S,3.01 µM (active)
18,O=C(Oc1ccc(C(=S)N2CCOCC2)cc1)c1ccccc1,inactive
19,COC1=C(Nc2ccc(OC)cc2)C(=O)c2ccccc2C1=O,6.75 µM (active)
20,N#Cc1ccc(C(=O)N2CCC3CC2c2cc(-c4ccccc4)ccc23)cc1 (stereo unspecified),inactive
21,Cc1nc(-n2[nH]c3c(c2=O)CCCC3)[nH]c(=O)c1Cc1ccccc1,13.5 µM (active)
22,CCOC(=O)N1CCC(NC(=O)c2cc3c(-c4ccccc4F)nn(C)c3s2)CC1,inactive
23,CN(C)S(=O)(=O)c1cccc(NC(=O)COc2ccccc2C(=O)Nc2ccccc2)c1,10.7 µM (active)
24,Cc1ccc(NC(=S)N2CCc3[nH]c4ccccc4c3C2)cc1,inactive
